# Data from PubChem BioAssay.
# Activity calls are given as the source filed them. Unless noted, the rule behind the calls is not given here.
# How the values were obtained:
# [1] = resazurin metabolic signal in HepG2 cells – cell-based, resazurin fluorescence, 24 h, PK04 Diversity Set, profiling panel (AID 1172); conditions: HepG2 viability, higher = more signal; note: test concentration not given here
# [2] = budding yeast growth changes without added modifier – OD600, strain BY4716, 24 h, basal condition, primary screen (AID 1173); conditions: S. cerevisiae BY4716 growth, OD600, 24 h; higher = more signal, called active from +8 up or from −8 down
# [3] = viability profiling in MM1S myeloma cells – cell-based, resazurin fluorescence, basal, 24 h, PK04 Diversity Set, profiling panel (AID 1174); conditions: higher = more signal, called active from +8 up or from −8 down;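 note: MM1S multiple myeloma cell line; test concentration not given here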
# [4] = target: Dihydroorotate dehydrogenase (quinone), mitochondrial (Plasmodium falciparum (isolate 3D7)) (UniProt Q08210); experiment: inhibition of P. falciparum DHODH – biochemical, C-terminal His tag, absorbance 600 nm, primary screen (AID 1175); conditions: PfDHODH enzyme, DCIP absorbance 600 nm; higher = more signal, called active from +8 up or from −8 down;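 note: recombinant parasite enzyme with a five histidine tag at its C terminus; test concentration not given here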
# [5] = inhibition of PAO1 biofilm formation – strain PAO1, LB-PBS medium, absorbance 600 nm, primary screen (AID 1176); note: test concentration not given here; conditions: P. aeruginosa PAO1 growth/biofilm, A600, 12 h; higher = more signal
# [6] = growth modulation of vineyard yeast isolate – strain RM11-1a, OD600, basal, 24 h, primary screen (AID 1177);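 note: cultures grown under basal conditions with no added stressor; test concentration not given here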; conditions: S. cerevisiae RM11-1a growth, OD600, 24 h; higher = more signal, called active from +8 up or from −8 down
# [7] = growth of efflux-deficient E. coli DRC39 – strain DRC39, OD650, 24 h, E. coli filamentation inducers, primary screen (AID 1178);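 note: growth measured as culture turbidity by optical density at 650 nm; test concentration not given here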; conditions: E. coli DRC39 acrAB, higher = more signal, called active from +8 up or from −8 down
# [8] = growth of efflux-deficient E. coli DRC39 – strain DRC39, OD650, 48 h, E. coli filamentation inducers, primary screen (AID 1179);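 note: screen aims at cell division blockers that make cells filament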; conditions: E. coli DRC39 delta-acrAB growth, higher = more signal, called active from +8 up or from −8 down
# [9] = viability profiling in RPMI8226 myeloma cells – cell-based, resazurin fluorescence, basal, 24 h, PK04 Diversity Set, profiling panel (AID 1180); conditions: higher = more signal;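 note: RPMI8826 multiple myeloma cell line at 5000 cells per well; test concentration not given here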
# [10] = target: E3 ubiquitin-protein ligase XIAP (Homo sapiens) (UniProt P98170); experiment: small molecules binding XIAP protein – biophysical, small-molecule microarray, fluorescence 635 nm, primary screen (AID 1181); conditions: higher = more signal;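 note: score merges 667 nm emission and signal to noise over triplicate slides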
# Sequence of E3 ubiquitin-protein ligase XIAP (Homo sapiens) (P98170 whole entry, looked up): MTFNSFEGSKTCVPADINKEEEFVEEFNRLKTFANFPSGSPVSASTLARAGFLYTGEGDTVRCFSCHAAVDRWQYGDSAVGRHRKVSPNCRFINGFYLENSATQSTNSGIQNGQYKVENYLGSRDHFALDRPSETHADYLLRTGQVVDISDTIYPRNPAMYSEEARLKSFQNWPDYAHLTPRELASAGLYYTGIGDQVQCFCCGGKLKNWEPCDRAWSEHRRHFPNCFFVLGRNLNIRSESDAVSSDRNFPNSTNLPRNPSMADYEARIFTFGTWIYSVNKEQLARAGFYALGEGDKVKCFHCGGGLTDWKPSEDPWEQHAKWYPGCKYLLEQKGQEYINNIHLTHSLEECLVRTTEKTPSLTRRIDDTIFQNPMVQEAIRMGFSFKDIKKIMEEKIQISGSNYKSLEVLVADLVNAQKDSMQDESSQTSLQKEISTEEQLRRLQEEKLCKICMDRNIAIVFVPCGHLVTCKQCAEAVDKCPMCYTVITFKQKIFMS
# Sequence of Dihydroorotate dehydrogenase (quinone), mitochondrial (Plasmodium falciparum (isolate 3D7)) (Q08210 whole entry, looked up): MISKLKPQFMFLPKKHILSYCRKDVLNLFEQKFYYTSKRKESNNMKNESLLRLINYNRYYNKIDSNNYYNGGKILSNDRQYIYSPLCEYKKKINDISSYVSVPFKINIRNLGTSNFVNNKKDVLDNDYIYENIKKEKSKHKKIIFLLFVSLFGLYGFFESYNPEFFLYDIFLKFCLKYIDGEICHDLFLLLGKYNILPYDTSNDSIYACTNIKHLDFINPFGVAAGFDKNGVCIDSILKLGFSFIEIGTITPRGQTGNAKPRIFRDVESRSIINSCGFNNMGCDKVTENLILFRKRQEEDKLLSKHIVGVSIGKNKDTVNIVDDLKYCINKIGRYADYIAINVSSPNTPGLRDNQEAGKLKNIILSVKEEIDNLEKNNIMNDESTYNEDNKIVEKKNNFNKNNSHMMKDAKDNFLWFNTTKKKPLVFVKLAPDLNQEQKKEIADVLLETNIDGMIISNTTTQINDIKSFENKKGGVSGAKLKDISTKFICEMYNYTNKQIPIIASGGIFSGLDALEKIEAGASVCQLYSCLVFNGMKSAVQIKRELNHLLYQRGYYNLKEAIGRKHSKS
compound,measurement,setting,value
C[C@@H]1C=CCC(=O)OC[C@H](C)C(=O)N[C@@H](C)C(=O)OC1,z-score,[1],0.29
same,z-score,[2],0.128 (inactive)
same,z-score,[3],0.617 (inactive)
same,composite z-score,[4],0.474 (inactive)
same,z-score,[5],-0.537 (inactive)
same,z-score,[6],0.317 (inactive)
same,z-score,[7],0.6 (inactive)
same,z-score,[8],0.879 (inactive)
same,z-score,[9],0.361
same,composite z-score,[10],-0.113
NCCCCCNC(=O)[C@@H]1C[C@@H]2C(=O)N3CCC[C@H]3C(=O)N2[C@@H]1c1cccc(OCCO)c1,z-score,[1],0.0359
same,z-score,[2],-0.582 (inactive)
same,z-score,[3],0.199 (inactive)
same,composite z-score,[4],-0.801 (inactive)
same,z-score,[5],-0.226 (inactive)
same,z-score,[6],-0.914 (inactive)
same,z-score,[7],0.0544 (inactive)
same,z-score,[8],-0.109 (inactive)
same,z-score,[9],-0.0506
same,composite z-score,[10],0.522
CCCNC(=O)OC[C@H]1O[C@H](CCON=C[C@@H](OC)[C@H](C)C=CCC(=O)OC)C=C[C@@H]1Oc1ccc(OC)cc1,z-score,[1],0.173
same,z-score,[2],0.746 (inactive)
same,z-score,[3],0.345 (inactive)
same,composite z-score,[4],0.329 (inactive)
same,z-score,[5],-0.537 (inactive)
same,z-score,[6],0.198 (inactive)
same,z-score,[7],0.356 (inactive)
same,z-score,[8],0.138 (inactive)
same,z-score,[9],1.95
same,composite z-score,[10],-0.0361
O=C1CCCC=C1C(O)CCOCc1ccccc1 (stereo not given),z-score,[1],0.123
same,z-score,[2],-1.76 (inactive)
same,z-score,[3],-0.43 (inactive)
same,composite z-score,[4],-0.0462 (inactive)
same,z-score,[5],0.602 (inactive)
same,z-score,[6],-0.735 (inactive)
same,z-score,[7],-0.88 (inactive)
same,z-score,[8],-1.74 (inactive)
same,z-score,[9],0.104
same,composite z-score,[10],-0.0525
COc1ccc(O[C@H]2C=C[C@@H](c3ccccc3)O[C@@H]2COC(=O)CCC(C)=NOC[C@@H](C)[C@H](OCc2ccccc2)C(C)C)cc1,z-score,[1],0.85
same,z-score,[2],0.445 (inactive)
same,z-score,[3],0.24 (inactive)
same,composite z-score,[4],-0.926 (inactive)
same,z-score,[5],-0.598 (inactive)
same,z-score,[6],0.659 (inactive)
same,z-score,[7],0.394 (inactive)
same,z-score,[8],-0.9 (inactive)
same,z-score,[9],0.0668
same,composite z-score,[10],0.552
CC(=O)OC[C@H]1O[C@@H](ON=C[C@@H](C)[C@H](OCc2ccccc2)C(C)C)[C@H](OC(C)=O)[C@@H](OC(C)=O)[C@@H]1OC(C)=O,z-score,[1],-1.04
same,z-score,[2],0.0426 (inactive)
same,z-score,[3],-2.37 (inactive)
same,composite z-score,[4],-0.269 (inactive)
same,z-score,[5],1.01 (inactive)
same,z-score,[6],-0.519 (inactive)
same,z-score,[7],0.153 (inactive)
same,z-score,[8],0.722 (inactive)
same,z-score,[9],-0.8
same,composite z-score,[10],-0.162
CCOC(=O)[C@H](CC(C)C)NC(=O)CCC1CC(OC(=O)NCc2cccc3ccccc23)CC2(CCCC(COC(=O)NCCN3CCOCC3)O2)O1 (stereo not given in full),z-score,[1],1.29
same,z-score,[2],-0.996 (inactive)
same,z-score,[3],1.09 (inactive)
same,composite z-score,[4],-0.247 (inactive)
same,z-score,[5],0.131 (inactive)
same,z-score,[6],-0.613 (inactive)
same,z-score,[7],-0.404 (inactive)
same,z-score,[8],-0.88 (inactive)
same,z-score,[9],1.19
same,composite z-score,[10],-0.0143
O=C(CS)NCCCCCNC(=O)[C@@H]1C[C@@H]2C(=O)N[C@@H](Cc3ccccc3)C(=O)N2[C@@H]1c1ccc(O)cc1,z-score,[1],-0.204
same,z-score,[2],-0.391 (inactive)
same,z-score,[3],0.0755 (inactive)
same,composite z-score,[4],0.0126 (inactive)
same,z-score,[5],-0.0338 (inactive)
same,z-score,[6],0.349 (inactive)
same,z-score,[7],0.411 (inactive)
same,z-score,[8],0.904 (inactive)
same,z-score,[9],0.252
same,composite z-score,[10],-0.0282
C[C@@H]1CC[C@H]2C(=O)O[C@H](COc3ccc(C(C)(C)C)cc3)CN2[C@H]1c1ccc(Br)cc1,z-score,[1],0.182
same,z-score,[2],0.789 (inactive)
same,z-score,[3],0.837 (inactive)
same,composite z-score,[4],0.702 (inactive)
same,z-score,[5],0.18 (inactive)
same,z-score,[6],1.71 (inactive)
same,z-score,[7],-0.474 (inactive)
same,z-score,[8],-0.438 (inactive)
same,z-score,[9],1.12
same,composite z-score,[10],-0.0118
CC(CCN1CCCCc2nc(C)c(C)cc21)=NOC(C)CN1CCCc2nc(C)c(C)cc21 (stereo not given),z-score,[1],-0.0636
same,z-score,[2],-0.0975 (inactive)
same,z-score,[3],-0.542 (inactive)
same,composite z-score,[4],0.333 (inactive)
same,z-score,[5],1.03 (inactive)
same,z-score,[6],0.325 (inactive)
same,z-score,[7],0.529 (inactive)
same,z-score,[8],-0.936 (inactive)
same,z-score,[9],-0.0794
same,composite z-score,[10],1.56
CCc1cc2c(nc1CC)CCN(CCC(C)=NOC[C@@H](O)COCc1ccco1)C2,z-score,[1],-0.596
same,z-score,[2],-1.12 (inactive)
same,z-score,[3],-0.24 (inactive)
same,composite z-score,[4],-0.127 (inactive)
same,z-score,[5],-0.0174 (inactive)
same,z-score,[6],-0.727 (inactive)
same,z-score,[7],0.377 (inactive)
same,z-score,[8],0.389 (inactive)
same,z-score,[9],-0.0388
same,composite z-score,[10],0.183
[N-]=[N+]=NCc1ccccc1C[C@]1(C(=O)NCc2ccccc2)N=C(c2ccc(OCCCO)cc2)O[C@H]1c1ccccc1N=[N+]=[N-],z-score,[1],-0.269
same,z-score,[2],0.316 (inactive)
same,z-score,[3],-1.53 (inactive)
same,composite z-score,[4],0.294 (inactive)
same,z-score,[5],1.68 (inactive)
same,z-score,[6],-0.204 (inactive)
same,z-score,[7],0.82 (inactive)
same,z-score,[8],-0.0271 (inactive)
same,z-score,[9],-2.15
same,composite z-score,[10],-0.22
